Data published in PubChem BioAssay (NCI).
This is part of a sample that, as a whole, favours compounds with a hit. Of some 83,000 tested, about 20% had one in any assay.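 96-well plates, one dose, 48 hours. Percent growth reported; active if below 10.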 Calls of active or inactive are those of the source.

What was measured:
Test in all cases: NCI-60 one-dose screen, 48 h (100 = growth as untreated, 0 = no growth, -100 = all killed)
SK-MEL-2 melanoma = conditions: 10 µM unless noted
EKVX NSCLC = conditions: 10 µM
SN12C renal = conditions: 10 µM unless noted
UO-31 renal = conditions: 10 µM unless noted
TK-10 renal = conditions: 10 µM unless noted
ACHN renal = conditions: 10 µM unless noted
CAKI-1 renal = conditions: 10 µM unless noted
A498 renal = conditions: 10 µM unless noted
CCRF-CEM leukemia = conditions: 10 µM
MOLT-4 leukemia = conditions: 10 µM unless noted

Measured: growth

C=C1CCC2C3(C)COC(c4ccccc4)OC3CCC2(C)C1C/C=C1/C(=O)OCC1O (stereo not given)
inactive: SK-MEL-2 melanoma 66.7% | EKVX NSCLC 104% | SN12C renal 66.7% | UO-31 renal 42.9% | TK-10 renal 105% | ACHN renal 86.7% | CAKI-1 renal 133%

CCOC(=O)c1c(C)oc2ncnc(Nc3ccc(NC(=O)Nc4ccc(CC)cc4)cc3)c12
inactive: SK-MEL-2 melanoma 120% | EKVX NSCLC 102% | SN12C renal 107% | UO-31 renal 94.8% | TK-10 renal 112% | ACHN renal 98.9% | CAKI-1 renal 98.4% | A498 renal 109% | CCRF-CEM leukemia 93.8%

CC(=O)c1cc(Nc2cc(C)nc(N)n2)cc(C(C)=O)c1
inactive: SK-MEL-2 melanoma 100% | EKVX NSCLC 101% | SN12C renal 94.1% | UO-31 renal 92.7% | TK-10 renal 94.8% | ACHN renal 102% | CAKI-1 renal 87% | A498 renal 91.7% | CCRF-CEM leukemia 86.9%

C=CCN(C)C
inactive: SK-MEL-2 melanoma 113% | EKVX NSCLC 92% | SN12C renal 94.7% | UO-31 renal 93.3% | TK-10 renal 119% | ACHN renal 105% | CAKI-1 renal 92.5% | A498 renal 91.1%

CCC(CCCN1C(=O)c2ccccc2C1=O)Nc1cc(OC)cc2c(C)ccnc12 (stereo not given)
inactive: SK-MEL-2 melanoma 87% | EKVX NSCLC 84.5% | SN12C renal 97.8% | UO-31 renal 115% | TK-10 renal 120% | ACHN renal 100% | CAKI-1 renal 75.7% | A498 renal 60% | CCRF-CEM leukemia 105% | MOLT-4 leukemia 66.3%

CCC1(CC)C(OC)NC(Br)=C(C#N)C1(C#N)C(N)=O (stereo not given)
inactive: SK-MEL-2 melanoma 102% | EKVX NSCLC 103% | SN12C renal 106% | UO-31 renal 85.2% | TK-10 renal 118% | ACHN renal 108% | CAKI-1 renal 117% | A498 renal 114% | CCRF-CEM leukemia 100% | MOLT-4 leukemia 88.4%

COc1cccc(CNC(=O)c2cccc(C3CC(=O)c4c(cc(OC)c(OC)c4OC)O3)c2)c1 (stereo not given)
inactive: SK-MEL-2 melanoma 38.5% | EKVX NSCLC 72.4% | SN12C renal 72.7% | UO-31 renal 51.6% | TK-10 renal 87.7% | ACHN renal 47.9% | CAKI-1 renal 77.3% | A498 renal 81.7% | CCRF-CEM leukemia 13.3%

Cc1nc(NC(=S)Nc2ccc(F)cc2)sc1C(=O)NNC(=S)Nc1ccc(F)cc1
active: SK-MEL-2 melanoma 3.22%
inactive: EKVX NSCLC 63.2% | SN12C renal 71.8% | UO-31 renal 38.7% | TK-10 renal 43.5% | ACHN renal 65.3% | CAKI-1 renal 101% | A498 renal 53.6% | CCRF-CEM leukemia 40.1% | MOLT-4 leukemia 36.5%

COC(=O)c1ccc2[nH]c(O)c(C(=Nc3ccc(N(C)C(=O)CN4CCN(C)CC4)cc3)c3ccc(CCO)cc3)c2c1
inactive: SK-MEL-2 melanoma 34.9% | EKVX NSCLC 85.5% | SN12C renal 27.8% | UO-31 renal 72.2% | TK-10 renal 65.2% | ACHN renal 74.1% | CAKI-1 renal 33.1% | A498 renal 45.6% | CCRF-CEM leukemia 15.5% | MOLT-4 leukemia 21.4%

O=C1C(Cl)=C(Nc2ccc(Nc3ccccc3)c(NC3=C(Cl)C(=O)c4ccccc4C3=O)c2)C(=O)c2ccccc21
inactive: SK-MEL-2 melanoma 106% | EKVX NSCLC 65.8% | SN12C renal 85% | UO-31 renal 57.3% | TK-10 renal 27.8% | ACHN renal 34.4% | CAKI-1 renal 45.3% | A498 renal 53% | CCRF-CEM leukemia 37.9% | MOLT-4 leukemia 37.3%

CCOC(=O)NNc1[nH]c(-c2ccc(OC)cc2)cc1C#N
active: CCRF-CEM leukemia 7.58%
inactive: SK-MEL-2 melanoma 105% | EKVX NSCLC 102% | SN12C renal 94.7% | UO-31 renal 87.8% | TK-10 renal 92.7% | ACHN renal 81.2% | CAKI-1 renal 121% | A498 renal 99.8%

CCCCCCCCCc1cc[n+](CC(=O)c2ccc([N+](=O)[O-])cc2)cc1
inactive: EKVX NSCLC 11.1% | UO-31 renal 35% | TK-10 renal 48.4% | ACHN renal 48.1% | CAKI-1 renal 74.9%
active: SK-MEL-2 melanoma -73.9% | SN12C renal -2.2%

CCOC(=O)C1=C(C(F)(F)F)NC(=O)NC1CN1C(=O)c2ccccc2C1=O (stereo not given)
inactive: SK-MEL-2 melanoma 109% | EKVX NSCLC 104% | SN12C renal 104% | UO-31 renal 102% | TK-10 renal 122% | ACHN renal 120% | CAKI-1 renal 114% | A498 renal 118%
active: CCRF-CEM leukemia -21.1%

O=C(/C=C/c1ccc(Br)cc1)c1ccccc1
inactive: SK-MEL-2 melanoma 103% | EKVX NSCLC 109% | SN12C renal 91.6% | UO-31 renal 80.3% | TK-10 renal 64% | ACHN renal 100% | CAKI-1 renal 101% | A498 renal 77.4% | CCRF-CEM leukemia 81.6%

COc1ccc(C(=O)CN2C(=O)NC(c3ccccc3)(c3ccccc3)C2=O)cc1
inactive: SK-MEL-2 melanoma 99.6% | EKVX NSCLC 98.9% | SN12C renal 101% | UO-31 renal 71.2% | TK-10 renal 117% | ACHN renal 104% | CAKI-1 renal 93.6% | A498 renal 70.5% | CCRF-CEM leukemia 94.8%
